# Where “and” joins values, the source holds several entries; their conditions need not be identical. Equal values may be shown once. Results filed as inconclusive are left out. Calls of active or inactive are those of the source. Calls come from the whole dose curve; as a rule, active = well fitted inhibition curve with a large enough effect; inconclusive = small, poorly fitted or top-dose-only effect; inactive = flat fitted curve, though single readings scatter.
# Test system: HaCat
# Assay: Cytotoxic Profiling of Annotated Libraries Using Quantitative High-Throughput Screening (AID 1296008); note: nearly all actives have a fitted effect of over 60% in size
# Conditions: Five cell lines viability, CellTiter-Glo ATP luminescence, 48-72 h; max response: active compounds read low
# Procedure, shortened: (§1)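 Cytotoxicity was measured as CellTiter-Glo ATP luminescence, read after 10 min at room temperature. Compound treatment of the cells lasted 48 or 72 hr at 37 degrees Celsius in a qHTS format.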
# % is set by controls: 0 for no effect and ±100 for the full control effect.
Compound,outcome,max response
Cc1ncc([N+](=O)[O-])n1CC(O)CCl (stereo not drawn),inactive,–
C[C@@H]1CCN(C(=O)[C@H](CCCN=C(N)N)NS(=O)(=O)c2cccc3c2NC[C@H](C)C3)[C@@H](C(=O)O)C1,–,0.409% (inactive)
C[C@H](NC(CCc1ccccc1)C(=O)O)C(=O)N1CCC[C@H]1C(=O)O (stereo partly drawn),inactive,–
Oc1ccc(C(O)CNCCCCCCNCC(O)c2ccc(O)c(O)c2)cc1O (stereo not drawn),inactive,–
CCCCC(CC)COC(=O)c1ccccc1O (stereo not drawn),inactive,–
N[C@H](C(=O)O)c1ccc(O)cc1,inactive,–
NC(=O)NC(=O)Cc1ccccc1,inactive,–
C#CCN(C)Cc1ccccc1,inactive,–
NS(=O)(=O)c1cc2c(cc1C(F)(F)F)NC(Cc1ccccc1)NS2(=O)=O (stereo not drawn),inactive,–
O=C1N=C(O)CN1/N=C/c1ccc(-c2ccc([N+](=O)[O-])cc2)o1,inactive,–
CCCCCCCCCCCCCCCCCCOCC(O)CO (stereo not drawn),inactive,–
NCCNCCNCCNCCN,inactive,–
CN(C)CCCO[C@@H]1[C@H]2OC(C)(C)O[C@H]2O[C@@H]1C(O)CO (stereo partly drawn),inactive,–
OC[C@H]1O[C@@H](O[C@@H]2[C@@H](CO)O[C@](O)(CO)[C@H]2O)[C@H](O)[C@@H](O)[C@H]1O,inactive,–
N[C@@H](CSSC[C@H](N)C(=O)O)C(=O)O,inactive,–
CC1(C)CO[C@@H](CC(=O)O)CN1,inactive,–
CC1=C(C/C=C(\C)CCC[C@H](C)CCC[C@H](C)CCCC(C)C)C(=O)c2ccccc2C1=O,inactive,–
COc1cc(C(=O)N2CCOCC2)cc(OC)c1OC,inactive,–
CCCCC/C(C=O)=C\c1ccccc1,–,1.14% (inactive)
CC(=O)Nc1ccc(/C=N/NC(N)=S)cc1,inactive,–

Compound,outcome,max response
O=C1OC(OC(=O)c2cccnc2Nc2cccc(C(F)(F)F)c2)c2ccccc21 (stereo not drawn),inactive,–
O=C(O)CN1C(=O)c2cccc3cccc(c23)C1=O,inactive,–
CN1[C@@H]2CC[C@H]1CC(OC(=O)C(O)c1ccccc1)C2 (stereo partly drawn),inactive,–
O=C(Oc1ccccc1C(=O)O)c1ccccc1O,inactive,–
CC(COc1ccccc1)NC(C)C(O)c1ccc(O)cc1 (stereo not drawn),–,-5.97% (inactive)
CCN(CC)CCOC(=O)C1(C2CCCCC2)CCCCC1,inactive,–
Cc1cc(O)cc2c1O[C@](C)(CCC[C@H](C)CCC[C@H](C)CCCC(C)C)CC2,inactive,–
O=S(=O)(O)c1cc(I)c(O)c2ncccc12,inactive,–
Cc1ncc(COP(=O)(O)O)c(C=O)c1O,inactive,–
CO/N=C(\C(=O)N[C@@H]1C(=O)N2C(C(=O)O)=C(CSc3nc(=O)c(O)nn3C)CS[C@H]12)c1csc(N)n1,–,-21.1% (inactive)
O=C(O)COc1nn(Cc2ccccc2)c2ccccc12,inactive,–
CCCc1c(OCCCCc2nn[nH]n2)ccc(C(C)=O)c1O,inactive,–
COc1ccc2cc1Oc1cc3c(cc1OC)CC[N+](C)(C)[C@H]3Cc1ccc(cc1)Oc1c(OC)c(OC)cc3c1[C@@H](C2)[N+](C)(C)CC3,–,0.882% (inactive)
NC1CCN(c2cccc(Cl)n2)CC1,inactive,–
Nc1cc(=O)[nH]c(N)n1,inactive,–
CC(O)COc1ccccc1 (stereo not drawn),inactive,–
CC1CC(OC(=O)C(O)c2ccccc2)CC(C)(C)N1C (stereo not drawn),–,1.05% (inactive)
O=C1O[C@H](CO)[C@@H](O)[C@H](O)[C@H]1O,inactive,–
NC(CSCC(=O)O)C(=O)O (stereo not drawn),inactive,–

# Test system: KB-3-1
# Assay: as above
# Conditions: Five cell lines viability, CellTiter-Glo ATP luminescence, 48-72 h; max response: active compounds read low
# Procedure, shortened: as §1
row,Compound,max response
1,Cc1ncc([N+](=O)[O-])n1CC(O)CCl (stereo not drawn),18% (inactive)
2,C[C@@H]1CCN(C(=O)[C@H](CCCN=C(N)N)NS(=O)(=O)c2cccc3c2NC[C@H](C)C3)[C@@H](C(=O)O)C1,1.81% (inactive)
3,C[C@H](NC(CCc1ccccc1)C(=O)O)C(=O)N1CCC[C@H]1C(=O)O (stereo partly drawn),-16.2% (inactive)
4,Oc1ccc(C(O)CNCCCCCCNCC(O)c2ccc(O)c(O)c2)cc1O (stereo not drawn),1.48% (inactive)
5,CCCCC(CC)COC(=O)c1ccccc1O (stereo not drawn),-6.97% (inactive)
6,N[C@H](C(=O)O)c1ccc(O)cc1,2.74% (inactive)
7,NC(=O)NC(=O)Cc1ccccc1,5.24% (inactive)
8,C#CCN(C)Cc1ccccc1,-4.93% (inactive)
9,NS(=O)(=O)c1cc2c(cc1C(F)(F)F)NC(Cc1ccccc1)NS2(=O)=O (stereo not drawn),-0.539% (inactive)
10,O=C1N=C(O)CN1/N=C/c1ccc(-c2ccc([N+](=O)[O-])cc2)o1,4.36% (inactive)
11,CCCCCCCCCCCCCCCCCCOCC(O)CO (stereo not drawn),4.03% (inactive)
12,NCCNCCNCCNCCN,-4.72% (inactive)
13,CN(C)CCCO[C@@H]1[C@H]2OC(C)(C)O[C@H]2O[C@@H]1C(O)CO (stereo partly drawn),3.47% (inactive)
14,OC[C@H]1O[C@@H](O[C@@H]2[C@@H](CO)O[C@](O)(CO)[C@H]2O)[C@H](O)[C@@H](O)[C@H]1O,-20% (inactive)
15,N[C@@H](CSSC[C@H](N)C(=O)O)C(=O)O,4.84% (inactive)
16,CC1(C)CO[C@@H](CC(=O)O)CN1,9.26% (inactive)
17,CC1=C(C/C=C(\C)CCC[C@H](C)CCC[C@H](C)CCCC(C)C)C(=O)c2ccccc2C1=O,-12.7% (inactive)
18,COc1cc(C(=O)N2CCOCC2)cc(OC)c1OC,4.09% (inactive) and 1.86% (inactive)
19,CCCCC/C(C=O)=C\c1ccccc1,-6.5% (inactive)
20,CC(=O)Nc1ccc(/C=N/NC(N)=S)cc1,-10.7% (inactive) and 2.19% (inactive)

row,Compound,max response
1,O=C1OC(OC(=O)c2cccnc2Nc2cccc(C(F)(F)F)c2)c2ccccc21 (stereo not drawn),7.28% (inactive)
2,O=C(O)CN1C(=O)c2cccc3cccc(c23)C1=O,-7.36% (inactive)
3,CN1[C@@H]2CC[C@H]1CC(OC(=O)C(O)c1ccccc1)C2 (stereo partly drawn),3.38% (inactive) and -1.31% (inactive) and -10.9% (inactive)
4,O=C(Oc1ccccc1C(=O)O)c1ccccc1O,-14.6% (inactive)
5,CC(COc1ccccc1)NC(C)C(O)c1ccc(O)cc1 (stereo not drawn),15.9% (inactive)
6,CCN(CC)CCOC(=O)C1(C2CCCCC2)CCCCC1,-11.2% (inactive)
7,Cc1cc(O)cc2c1O[C@](C)(CCC[C@H](C)CCC[C@H](C)CCCC(C)C)CC2,-4.01% (inactive) and 1.69% (inactive)
8,O=S(=O)(O)c1cc(I)c(O)c2ncccc12,-3.56% (inactive)
9,Cc1ncc(COP(=O)(O)O)c(C=O)c1O,-1.97% (inactive)
10,CO/N=C(\C(=O)N[C@@H]1C(=O)N2C(C(=O)O)=C(CSc3nc(=O)c(O)nn3C)CS[C@H]12)c1csc(N)n1,-0.48% (inactive)
11,O=C(O)COc1nn(Cc2ccccc2)c2ccccc12,-3.25% (inactive)
12,CCCc1c(OCCCCc2nn[nH]n2)ccc(C(C)=O)c1O,-12.2% (inactive)
13,COc1ccc2cc1Oc1cc3c(cc1OC)CC[N+](C)(C)[C@H]3Cc1ccc(cc1)Oc1c(OC)c(OC)cc3c1[C@@H](C2)[N+](C)(C)CC3,0.968% (inactive)
14,NC1CCN(c2cccc(Cl)n2)CC1,2% (inactive)
15,Nc1cc(=O)[nH]c(N)n1,-2.08% (inactive)
16,CC(O)COc1ccccc1 (stereo not drawn),5.08% (inactive)
17,CC1CC(OC(=O)C(O)c2ccccc2)CC(C)(C)N1C (stereo not drawn),1.03% (inactive) and 0.565% (inactive)
18,O=C1O[C@H](CO)[C@@H](O)[C@H](O)[C@H]1O,25.2% (inactive)
19,NC(CSCC(=O)O)C(=O)O (stereo not drawn),-5.75% (inactive)

# — PubChem BioAssay (NCATS)
